Active and inactive are the calls of the source.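 Rule for the calls, unless noted: active = NADPH fluorescence slope more negative than the mean of all samples by about 3 SD, 99.7% confidence; inactive = the rest.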

A short description of experiment [1]: inhibitors of TNFa-induced NFkB p65 translocation, primary screen, imaging, HUVEC, MLSMR starter and 10KST1 sets (AID 438;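 active = inhibition above 20% together with a positive visual image hit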;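 note: compound added about 3h40 before a 20 min TNFalpha stimulation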;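 for inhibition: signal is the nuclear over cytoplasmic p65 intensity ratio per well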). Particulars: HUVEC TNFa-induced p65 nuclear translocation; cell count: measured here: nuclei count (cytotoxicity indicator), at 2.08 µM; inhibition: at 2 µM, stronger effect = higher value, 0% TNFa-plus-vehicle, 100% no-TNFa wells.
Experiment [2] in a line: inhibitors of mutant huntingtin aggregation, primary screen, imaging, exon1htt(103Q)mCFP cells, high-content imaging (AID 483;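 active = visual image review flags a hit and inhibition of aggregation exceeds 20%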;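 note: compound exposure lasted 3 days before fixation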;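 for nuclei count: percent of the per-plate median nuclei count of sample wells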). The following applies: exon1htt(103Q)mCFP cell line, aggregate imaging, at 2 µM; inhibition of aggregation: stronger effect = higher value; nuclei count: measured here: cell count, toxicity.
Experiment [3] can be described thus: inhibitors of E-selectin induction by TNFa, primary screen, imaging, HUVEC, immunofluorescence, MLSMR starter and 10KST1 sets (AID 487;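 active = visually confirmed hit in the image check and inhibition above 20%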;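 for inhibition: signal is fraction of cell area covered by stained E-selectin grains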;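 for nuclei count: 100% = median nuclei count of all wells on the same plate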). The following applies: HUVEC TNFalpha-induced E-selectin immunofluorescence imaging, at 2 µM; inhibition: stronger effect = higher value; nuclei count: measured here: cell number, toxicity.
The target in experiment [4] is Voltage-gated potassium channel subunit beta-2 (Rattus norvegicus) (UniProt P62483). As to the kind of experiment: KvBeta enzyme negative modulators, primary screen, biochemical, NADPH fluorescence (AID 622;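 active = fluorescence slope higher than the sample average by over 3 SD, cut at about -0.22 in these data, passing the limit was not always enough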;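 note: slope of raw intensity against log time taken from 70 to 1610 s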). Particulars: recombinant KvBeta, 4-cyanobenzaldehyde reduction, at 10 µM, stronger effect = higher value.
Chain of Voltage-gated potassium channel subunit beta-2 (Rattus norvegicus) (P62483 whole entry, looked up): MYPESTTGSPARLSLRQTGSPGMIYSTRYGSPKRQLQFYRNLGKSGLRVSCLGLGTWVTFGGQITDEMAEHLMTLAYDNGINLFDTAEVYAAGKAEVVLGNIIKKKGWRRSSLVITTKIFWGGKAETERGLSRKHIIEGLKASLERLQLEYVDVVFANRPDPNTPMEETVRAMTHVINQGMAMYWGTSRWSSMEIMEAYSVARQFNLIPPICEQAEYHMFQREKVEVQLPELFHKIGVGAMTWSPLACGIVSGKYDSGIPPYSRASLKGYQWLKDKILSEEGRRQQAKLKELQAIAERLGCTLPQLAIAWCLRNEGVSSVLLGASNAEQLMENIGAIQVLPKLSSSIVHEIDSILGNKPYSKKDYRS
For experiment [5] the target is unchanged. The experiment can be described thus: KvBeta positive modulators, primary screen, biochemical, NADPH fluorescence (AID 623).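 Note: fluorescence intensity change per second fitted from 20 to 320 s.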 The following applies: Recombinant KvBeta, NADPH fluorescence decrease slope, 10 min; at 10 µM; stronger effect = lower value.
The target in experiment [6] is Alpha-2C adrenergic receptor (Homo sapiens) (UniProt P18825). The experiment can be described thus: modulators of alpha2C/GIRK thallium flux, primary screen, cell-based, HEK293 alpha2C/GIRK1/2 (AID 624;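 active = fluorescence slope after compound addition differing from the mean of all screened samples at 99.7% confidence, in either direction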;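 note: slope of fluorescence ratio to pre-addition baseline per second over 15 to 24 s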). The following applies: thallium flux BTC fluorescence, at 10 µM, actives lie on both sides.
Chain of Alpha-2C adrenergic receptor (Homo sapiens) (P18825 whole entry, looked up): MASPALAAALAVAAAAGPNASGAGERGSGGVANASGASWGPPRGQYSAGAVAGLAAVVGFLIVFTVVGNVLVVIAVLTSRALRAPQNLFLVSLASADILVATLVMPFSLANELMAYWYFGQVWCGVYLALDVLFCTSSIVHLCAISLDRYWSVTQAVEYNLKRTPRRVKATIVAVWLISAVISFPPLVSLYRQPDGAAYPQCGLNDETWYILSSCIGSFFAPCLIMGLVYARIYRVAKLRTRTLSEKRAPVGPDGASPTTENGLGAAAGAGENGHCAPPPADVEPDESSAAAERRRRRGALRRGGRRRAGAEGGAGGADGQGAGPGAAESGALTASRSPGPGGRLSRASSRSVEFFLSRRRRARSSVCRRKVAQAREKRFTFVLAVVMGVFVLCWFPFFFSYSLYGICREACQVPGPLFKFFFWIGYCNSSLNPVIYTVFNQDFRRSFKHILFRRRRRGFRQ
Experiment [7] in a line: inhibitors of Sendai virus-induced IRF3 signaling, primary screen, TLR/RLR signaling modifier project, cell-based, Sendai virus stimulus, luciferase, 10K MLSCN set (AID 602276;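 active = inhibition at or above 50% at 10 µM; inactive = inhibition below 50%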;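 note: firefly luciferase from ISG56 promoter only with Renilla not read in this screen; 0% = Sendai virus plus DMSO and 100% = medium plus DMSO without virus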). Particulars: HEK293 RL24 IRF3 luciferase reporter, at 10 µM, stronger effect = higher value. On the technique in general: In a reporter assay the amount or activity of a reporter protein is the signal.
Experiment [8] can be described thus: inhibitors of poly I:C-induced TLR3 signaling, primary screen, cell-based, poly I:C stimulus, luciferase, 10K MLSCN set (AID 602277;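 active = inhibition of the reporter signal at or above 50%; inactive = inhibition below 50%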). The following applies: HEK293-TLR3 RL24 IRF3 luciferase reporter, at 10 µM, stronger effect = higher value.

As a reminder, the inhibition is the change of the read-out against control, counted positive when it falls. Consider `CN(C1CCS(=O)(=O)C1)S(=O)C12CC3CC(CC(C3)C1)C2` (stereo not drawn), for which, in experiment [1], the cell count stood at 150. Further, the inhibition in experiment [1] is 23.1% (inactive); in experiment [3] it was 1.8% (inactive); in experiment [7], -4.43% (inactive); in experiment [8], 99.5% (active). Also, the inhibition of aggregation in experiment [2] is -16% (inactive). The nuclei count in experiment [2] was determined as 98%; in experiment [3], 95.7%. Moreover, the fluorescence slope in experiment [4] was -0.533 (inactive). Besides, the NADPH fluorescence slope in experiment [5] is -3.6e-05 (inactive). For the same compound, the slope in experiment [6] is 0.00528 (inactive).
Turning to `N#Cc1ccccc1Cn1c(=O)n(Cc2ccc(C(=O)NCc3ccco3)cc2)c(=O)c2ccccc21`, in experiment [1], the cell count was 689. Further, the inhibition is -11.4% (inactive) in experiment [1], -47.4% (inactive) in experiment [3], 1.35% (inactive) in experiment [7] and -0.0219% (inactive) in experiment [8]. Besides, in experiment [2], the inhibition of aggregation was -4.5% (inactive). In addition, the figures for the nuclei count in experiment [2] and in experiment [3] were 83.9% and 92.1%, respectively. For the same compound, in experiment [4], the fluorescence slope is -0.5 (inactive). The NADPH fluorescence slope in experiment [5] was 2e-05 (inactive). Further, the slope in experiment [6] is 0.00719 (inactive).
`COc1ccc(-c2nc(CS(=O)CC(=O)NCc3ccccn3)c(C)o2)cc1` (stereo not drawn): the cell count in experiment [1] worked out at 518. For the same compound, the inhibition in experiment [1] is 1.9% (inactive); in experiment [3], -25.4% (inactive); in experiment [7], 44.5% (inactive); in experiment [8] it was 9.92% (inactive). Further, in experiment [2], the inhibition of aggregation was -23.1% (inactive). For the same compound, the nuclei count was 104% in experiment [2] and 99.7% in experiment [3]. Further, the fluorescence slope in experiment [4] is -0.527 (inactive). For the same compound, in experiment [5], the NADPH fluorescence slope was -1.1e-05 (inactive). In addition, the slope in experiment [6] was 0.00839 (inactive).
Regarding `O=S(c1ccsc1)c1ccsc1`, the cell count in experiment [1] came to 444. The inhibition in experiment [1] was 6.5% (inactive); in experiment [3], 13% (inactive); in experiment [7] it was 19.8% (inactive); in experiment [8], 26.3% (inactive). Further, the inhibition of aggregation in experiment [2] was 1.4% (inactive). For the same compound, the values for the nuclei count in experiment [2] and in experiment [3] were 95.8% and 99.8%, respectively. The fluorescence slope in experiment [4] is -0.497 (inactive). Further, the NADPH fluorescence slope in experiment [5] was -4.1e-05 (inactive). For the same compound, in experiment [6], the slope was 0.00527 (inactive).
As for `COc1ccc(Nc2nc(-c3sc(N)nc3C)cs2)cc1`, the cell count in experiment [1] stood at 661. For the same compound, the inhibition is -5.8% (inactive) in experiment [1], -75.8% (inactive) in experiment [3], -13.1% (inactive) in experiment [7] and -17.6% (inactive) in experiment [8]. For the same compound, the inhibition of aggregation in experiment [2] is -10.7% (inactive). The results for the nuclei count in experiment [2] and in experiment [3] were 116% and 118%, respectively. The fluorescence slope in experiment [4] was -0.376 (inactive). Besides, the NADPH fluorescence slope in experiment [5] was -6.4e-05 (inactive). Also, the slope in experiment [6] is 0.0038 (inactive).
With `CC(C)n1c(NCc2c[nH]c3ccccc23)nc2ccccc21`, the cell count in experiment [1] was 489. Moreover, the inhibition in experiment [1] is 1% (inactive); in experiment [3], -5.1% (inactive); in experiment [7], -4.81% (inactive); in experiment [8], -0.81% (inactive). In addition, the inhibition of aggregation in experiment [2] was 20.3% (inactive). In addition, the nuclei count in experiment [2] amounted to 54.6%; in experiment [3] it was 86.6%. The fluorescence slope in experiment [4] is -0.511 (inactive). Besides, in experiment [5], the NADPH fluorescence slope was -4.3e-05 (inactive). Also, the slope in experiment [6] is 0.00272 (inactive).
`Cc1ccc(-c2noc(CN3CCN(c4ccccc4F)CC3)n2)cc1`: in experiment [1], the cell count was found to be 468. Further, the inhibition was -2.6% (inactive) in experiment [1], -30.6% (inactive) in experiment [3], 14.7% (inactive) in experiment [7] and 39% (inactive) in experiment [8]. For the same compound, in experiment [2], the inhibition of aggregation is -0.3% (inactive). The nuclei count turned out to be 84.1% in experiment [2] and 101% in experiment [3]. The fluorescence slope in experiment [4] was -0.556 (inactive). Also, in experiment [5], the NADPH fluorescence slope was -3.7e-05 (inactive). Besides, the slope in experiment [6] is 0.00746 (inactive).
As for `CCOc1ccc(-c2nc(N)ncc2-c2ccccc2)c(O)c1`, the cell count in experiment [1] was 399. The inhibition was 2% (inactive) in experiment [1], -32.6% (inactive) in experiment [3], -1.82% (inactive) in experiment [7] and -1.28% (inactive) in experiment [8]. Also, in experiment [2], the inhibition of aggregation was -4.3% (inactive). The nuclei count in experiment [2] was 114%; in experiment [3], 67.7%. Further, the fluorescence slope in experiment [4] was -0.581 (inactive). Moreover, in experiment [5], the NADPH fluorescence slope is -3.6e-05 (inactive). Further, the slope in experiment [6] was 0.00545 (inactive).
As to `CCOC(=O)c1c(N)sn(-c2ccccc2)c1=S`, the cell count in experiment [1] worked out at 441. For the same compound, the inhibition was -9.2% (inactive) in experiment [1], -55.1% (inactive) in experiment [3], 15.3% (inactive) in experiment [7] and 20% (inactive) in experiment [8]. For the same compound, the inhibition of aggregation in experiment [2] was 5.4% (inactive). The nuclei count worked out at 114% in experiment [2] and 112% in experiment [3]. The fluorescence slope in experiment [4] is -0.37 (inactive). For the same compound, the NADPH fluorescence slope in experiment [5] was -5.3e-05 (inactive). The slope in experiment [6] is 0.00599 (inactive).
On to `CCOC(=O)c1cnc(SC2CC(=O)N(c3ccc(OC)c(OC)c3)C2=O)nc1N` (stereo not drawn), for which the cell count in experiment [1] is 811. The inhibition in experiment [1] is -3.6% (inactive); in experiment [3] it was -110% (inactive); in experiment [7], -6.56% (inactive); in experiment [8] it was -2.72% (inactive). For the same compound, the inhibition of aggregation in experiment [2] was -0.6% (inactive). Also, the nuclei count in experiment [2] was 95.4%; in experiment [3], 135%. Further, the fluorescence slope in experiment [4] was -0.531 (inactive). Besides, in experiment [5], the NADPH fluorescence slope is 1.4e-05 (inactive). Further, the slope in experiment [6] was 0.00718 (inactive).
With `O=C1CCn2nc(-c3ccc(Cl)cc3)cc2N1`, the cell count in experiment [1] was found to be 557. In addition, the inhibition in experiment [1] was -0.5% (inactive); in experiment [3] it was -66.1% (inactive); in experiment [7] it was -20.1% (inactive); in experiment [8], -53% (inactive). For the same compound, the inhibition of aggregation in experiment [2] was -106% (inactive). For the same compound, the figures for the nuclei count in experiment [2] and in experiment [3] were 1.2% and 118%, respectively. In experiment [4], the fluorescence slope was -0.601 (inactive). For the same compound, the NADPH fluorescence slope in experiment [5] was -3.8e-05 (inactive). Besides, the slope in experiment [6] was 0.00658 (inactive).
`Cn1nc(C(=O)NC2CCCCCC2)ccc1=O`: in experiment [1], the cell count was determined as 348. Further, the inhibition is -4.6% (inactive) in experiment [1], -2.2% (inactive) in experiment [3], 9.51% (inactive) in experiment [7] and 11.7% (inactive) in experiment [8]. For the same compound, the inhibition of aggregation in experiment [2] was 14% (inactive). Besides, the nuclei count came to 105% in experiment [2] and 121% in experiment [3]. Moreover, the fluorescence slope in experiment [4] is -0.608 (inactive). The NADPH fluorescence slope in experiment [5] is -2.1e-05 (inactive). Also, the slope in experiment [6] is 0.00579 (inactive).
Turning to `CCOc1cc(NC(=O)c2ccco2)c(OCC)cc1NC(=O)Cc1cccc(OC)c1`, the cell count in experiment [1] was determined as 592. Further, the inhibition in experiment [1] was -14.5% (inactive); in experiment [3], 22.4% (inactive); in experiment [7], -6.51% (inactive); in experiment [8], -45.9% (inactive). Further, the inhibition of aggregation in experiment [2] is -4.3% (inactive). For the same compound, the nuclei count in experiment [2] was 107%; in experiment [3], 102%. Besides, the fluorescence slope in experiment [4] is -0.397 (inactive). In addition, the NADPH fluorescence slope in experiment [5] is -5.1e-05 (inactive). For the same compound, the slope in experiment [6] is 0.00431 (inactive).
